29 compounds from PubChem BioAssay AID435019 (Southern Research Specialized Biocontainment Screening …, 2010) can be followed below.

In all, about 2,300 compounds went through this assay and about 1,200 (52%) were called active. How the calls were made is not given here. So high a share suggests a set chosen from earlier hits. The list shows a part of the results. Results with a measured potency or affinity are listed apart.

As usually defined, the viability is a per cent measure of how many cells are alive, often set against a control.

The nature of this assay: mammalian cell cytotoxicity, dose response, cytotoxicity control for M. tuberculosis inhibitor project (AID 435019).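 Further: 0% = background wells and 100% = vehicle-treated cells; lower values mean fewer viable cells so more cytotoxicity.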 The conditions noted are these: cytotoxicity counter-screen; series mostly up to 40 µM; viability: at the top concentration.
On to `CC(c1nc2ccccc2c(=O)[nH]1)N(C)CCOc1ccc(Cl)cc1` (centres undefined), for which the “viability” value was 94.2% (inactive).
`CCOC(=O)C1CCN(C(=O)c2ccc3c(c2)NC(=O)/C(=C/c2ccccc2)S3)CC1`: the “viability” value is 90% (inactive).
`CN(C)c1ccc(CNc2nc(-c3ccccc3)nn2S(C)(=O)=O)cc1`: the “viability” value was 97.1% (inactive).
Turning to `Nc1ccc(N=Nc2ccccc2)c(N)n1`, the “viability” value was 80.2% (inactive).
Take `C#CCOC(=O)/C(=C/c1ccc(F)cc1)NC(C)=O`: the “viability” value is 96.9% (inactive).
For `COc1ccc(-n2c(-c3ccc(Cl)cc3)c[n+]3c2CCc2ccccc2-3)cc1`, the “viability” value is 89.3% (inactive).
Next, `Cc1ccc(C(=O)C[n+]2cc(-c3ccc(C)cc3)n3c2CCCCC3)cc1`: 87.2% (inactive).
In the case of `O=C(CN1CCN(Cc2ccc(Cl)cc2)CC1)N/N=C/C=C/c1ccccc1[N+](=O)[O-]`, the “viability” value is 90% (inactive).
Regarding `O=S(=O)(Nc1ccc2[nH]ncc2c1)c1ccccc1Cl`, the “viability” value was 91.5% (inactive).
Consider `CC(C)(C)C1CCc2nc(NC(=O)Cc3cn4ccsc4n3)sc2C1` (centres undefined), for which the “viability” value was 82.1% (inactive).
Turning to `COC(=O)[C@H](CCSC)NC(=O)N1CCN(c2cccc(C(F)(F)F)c2)CC1`, the “viability” value was 94.1% (inactive).
On to `Cc1cc2c(cc1C)/C(=N/NC(=O)c1ccccn1)CCC2`, for which the “viability” value was 81% (inactive).
Turning to `O=C(NNC1CC(=O)N(c2ccc(Br)cc2)C1=O)c1ccccn1` (centres undefined), the “viability” value is 99% (inactive).
In the case of `Cc1nn(-c2ccccc2)c(Cl)c1C(=O)Nc1nnc(C2CCCCC2)s1`, the “viability” value is 82.8% (inactive).
With `Cc1nn(-c2ccccc2)c(Cl)c1/C=C/C(=O)c1ccccc1`, the “viability” value was 80.3% (inactive).
As for `Cc1cccc(C)c1OCCCCc1c(C)n[nH]c1C`, the “viability” value is 91.1% (inactive).
As to `COC(=O)CCc1sc(Nc2ccc(Br)cc2)nc1-c1ccc(OC)cc1`, the “viability” value was 86.9% (inactive).
Next, `COC(=O)c1cc(-c2cccc(OC)c2)on1`: 90.3% (inactive).
As for `COc1cccc(NC(=O)CNC(=O)Cn2cnc3sc4c(c3c2=O)CCCC4)c1`, the “viability” value was 90.4% (inactive).
As for `Cn1/c(=N/NC(=O)c2cccc(OC(F)F)c2)sc2ccccc21`, the “viability” value is 85.7% (inactive).
For the compound `CCNC(=S)NN=C1c2ccccc2-c2ccccc21`, the “viability” value is 80.4% (inactive).
Take `CC(OC(=O)COc1ccc(Nc2ccccc2)cc1)C(=O)N(C)c1ccccc1` (centres undefined): the “viability” value was 89.2% (inactive).
For `C[n+]1c(-c2ccccc2)cc(CCCCc2cc(-c3ccccc3)[n+](C)c(-c3ccccc3)c2)cc1-c1ccccc1`, the “viability” value is 86.5% (inactive).
Next, `CC1CC(C)CN(C(=O)C2CCC(CNc3c(N4CCCCC4)c(=O)c3=O)CC2)C1` (centres undefined): 94.5% (inactive).
Turning to `CCC(C)c1ccc2oc(-c3ccc(NC(=O)c4ncn[nH]4)cc3)nc2c1` (centres undefined), the “viability” value was 96.7% (inactive).
With `CC(/C=C/C=C/c1ccccc1)=N\NC(=O)c1cccnc1`, the “viability” value is 80.9% (inactive).
For `CCC1CSC(Nc2ccc(C(=O)/C=C/c3cccc(C)c3)cc2)=N1` (centres undefined), the “viability” value is 86.8% (inactive).
For `CCOC(=O)COc1cc([N+](=O)[O-])cc2cccnc12`, the “viability” value is 93.1% (inactive).
Turning to `O=C(c1ccccc1)c1c[nH]c(C(=O)NNc2ccccc2)c1`, the “viability” value was 88.7% (inactive).
